Screens (PubChem)
Shown are actives, neighbours in structure and some others; about 1.6% of the full set was active somewhere.
KCNQ2 enhance – enhances the rat KCNQ2 potassium channel; O88943; CHO-K1 KCNQ2, FluxOR thallium flux fluorescence; stronger effect = higher value; B-score at 10 µM; 0.54% of 310,000 active; AID 2239;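 active = fluorescence ratio B-score at least 3 SD of library B-scores, with initial fluorescence B-score within 3 of them, cut at about 5.3 in these data; same plate scores as AID 2156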;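 note: B-score of peak minus minimum over baseline fluorescence ratio after K+ and Tl+ stimulus; positive B-score means potentiation of KCNQ2 with more thallium influx and brighter signal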
Target sequence (O88943 whole entry, looked up): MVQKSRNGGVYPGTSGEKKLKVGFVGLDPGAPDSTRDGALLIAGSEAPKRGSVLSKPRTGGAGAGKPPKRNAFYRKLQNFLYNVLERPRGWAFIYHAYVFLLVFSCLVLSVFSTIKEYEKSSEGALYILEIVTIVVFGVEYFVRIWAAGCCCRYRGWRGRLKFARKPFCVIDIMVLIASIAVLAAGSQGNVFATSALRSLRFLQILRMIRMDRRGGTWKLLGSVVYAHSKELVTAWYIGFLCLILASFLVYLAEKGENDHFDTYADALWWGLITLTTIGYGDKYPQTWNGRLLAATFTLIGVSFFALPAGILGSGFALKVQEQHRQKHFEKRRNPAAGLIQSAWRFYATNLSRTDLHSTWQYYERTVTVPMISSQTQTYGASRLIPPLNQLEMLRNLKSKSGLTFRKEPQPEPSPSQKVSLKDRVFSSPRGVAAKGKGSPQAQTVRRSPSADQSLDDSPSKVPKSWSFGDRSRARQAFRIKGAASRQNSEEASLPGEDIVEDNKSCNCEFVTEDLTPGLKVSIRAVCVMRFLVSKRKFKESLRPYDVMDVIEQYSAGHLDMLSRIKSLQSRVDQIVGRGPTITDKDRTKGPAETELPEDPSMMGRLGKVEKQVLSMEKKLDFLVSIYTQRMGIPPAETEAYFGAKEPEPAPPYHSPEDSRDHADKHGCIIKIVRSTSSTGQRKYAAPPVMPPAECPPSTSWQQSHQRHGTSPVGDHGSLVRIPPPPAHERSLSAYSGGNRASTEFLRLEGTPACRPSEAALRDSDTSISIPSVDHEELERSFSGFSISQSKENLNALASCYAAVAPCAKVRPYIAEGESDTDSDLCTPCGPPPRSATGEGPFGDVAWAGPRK
KCNQ2 block – inhibitors of rat KCNQ2 potassium channel. 1.1% of 310,000 active. B-score at 10 µM. CHO-K1 KCNQ2, FluxOR thallium flux, 20 min; stronger effect = lower value;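 active = fluorescence ratio B-score at most minus 3 library SDs, with starting brightness B-score within 2 library SDs, cut at about -5.5 in these data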
KCNQ2 block conf – rat KCNQ2 channel inhibition, confirmatory screen | shares compounds with KCNQ2 block | KCNQ2-expressing cells, thallium flux; stronger effect = lower value | activity change, negative = inhibition, % at 10 µM | 57% of 1,000 active | AID 493025
KCNQ1 spec – KCNQ2 inhibitor that also affects human KCNQ1 channel | KCNQ1-expressing cells, FluxOR thallium flux fluorescence; stronger effect = lower value | activity change, negative = inhibition, % at 10 µM | shares compounds with KCNQ2 block | 15% of 1,000 active | AID 493026;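 active = activity change at least 3 SD of negative controls below their mean in both duplicate wells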;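 note: CHO cells stably transfected with KCNQ1 and depolarized by potassium stimulus; peak minus minimum fluorescence over baseline after thallium addition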
CHO Tl ctr – activity in parental CHO cells lacking KCNQ2 | shares compounds with KCNQ2 block | thallium flux counter-screen; stronger effect = lower value | activity change, % at 10 µM | 14% of 1,000 active
KCNQ2 inh confirm – rat KCNQ2 inhibition confirmed by electrophysiology | shares compounds with KCNQ2 block | KCNQ2-expressing cells, automated patch clamp current | calls only at 10 µM | 49% of 550 active | AID 588531
Large screens that a line does not name were inactive (follow-up assays come after a bar, where shown). Unless noted, the rule behind the calls is not given here.

Cc1cc(C)cc(OCC(=O)OCC(=O)N(CC(C)C)c2c(N)n(Cc3ccccc3)c(=O)[nH]c2=O)c1	none
COc1ccc2ncc(S(=O)(=O)c3ccccc3)c(N3CCN(c4ccccc4)CC3)c2c1	none (no result: KCNQ2 enhance)
Cc1ccccc1NC(=O)c1c(-c2ccccc2)noc1C	KCNQ2 block -9.54 | KCNQ2 block conf inactive | KCNQ1 spec inactive | CHO Tl ctr inactive
Cc1ccc(NC2=C(C(=O)c3ccccc3)N(C)S(=O)(=O)c3ccccc32)cc1	KCNQ2 block -12 | KCNQ2 block conf -28% | KCNQ1 spec inactive | CHO Tl ctr inactive | KCNQ2 inh confirm inactive
CS(=O)(=O)N(Cc1ccco1)CC(O)Cn1c2ccccc2c2ccccc21 (centres undefined)	KCNQ2 block -8.17 | KCNQ2 block conf -26.5% | KCNQ1 spec inactive | CHO Tl ctr inactive | KCNQ2 inh confirm active
CC1CCCCN1C(=O)C1COc2ccccc2O1 (centres undefined)	none
Cc1ccccc1-c1nc(C(=O)NCC2CCCO2)cc2c1[nH]c1ccccc12 (centres undefined)	none (no result: KCNQ2 enhance)
N#Cc1cc2c(nc1S(=O)(=O)Cc1ccccc1)CCCC2	none
O=C(OCC(=O)N1CCC(Cc2ccccc2)CC1)c1ccccc1	none
COc1ccc2cc(C(=O)N3CCN(c4ccccc4OC)CC3)[nH]c2c1	none (no result: KCNQ2 enhance)
CCN1C(=O)C(CC(=O)Nc2ccc(OC)cc2)N(CCc2ccccc2)C1=S (centres undefined)	none (no result: KCNQ2 enhance)
Cc1ccc(C(=O)c2c(NC(=O)c3ccccc3C)sc(C)c2C)cc1	KCNQ2 block -11 | KCNQ2 block conf -28% | KCNQ1 spec inactive | CHO Tl ctr inactive | KCNQ2 inh confirm inactive
Cc1cc(OCC(=O)NCCc2cccc(F)c2)c2c(C)cc(=O)oc2c1	none
CC(=O)N1CCN(c2nc(CC(C)C)c3c(c2C#N)CCC3)CC1	none (no result: KCNQ2 enhance)
COC(=O)c1cc(-c2ccc(Br)cc2)on1	none
Cc1sc2nc(SCc3ccccc3)n(Cc3ccco3)c(=O)c2c1C	none (no result: KCNQ2 enhance)
O=[N+]([O-])c1cc2c(cc1C=Nc1ccccc1)OCO2	none (no result: KCNQ2 enhance)
Cc1cc(Cl)nc2c(C(C)C)cccc12	none (no result: KCNQ2 enhance)
O=C(NC1CCCCCC1)c1ccc(Cl)c(S(=O)(=O)N2CCOCC2)c1	none
Cc1cc(NC(=O)C(=O)NCc2cccc(Cl)c2)no1	none
CC(C)=CCc1c(O)cc(O)c2c(=O)c(O[C@@H]3O[C@@H](C)[C@H](O)[C@@H](O)[C@H]3O)c(-c3ccc(O)cc3)oc12	KCNQ2 block -7.1 | KCNQ2 block conf -40% | KCNQ1 spec -36% | CHO Tl ctr -23% | KCNQ2 inh confirm inactive
CSc1ccc(S(=O)(=O)NCC(=O)OCC(=O)N2CCCCC2C)cc1[N+](=O)[O-] (centres undefined)	none (no result: KCNQ2 enhance)
Cc1c(Br)c([N+](=O)[O-])nn1CC(=O)Nc1ccc2nc3n(c(=O)c2c1)CCCC3	none (no result: KCNQ2 enhance)
Cc1cc(-c2ccc(C(C)C)c(S(=O)(=O)N3CCC(C)CC3)c2)on1	KCNQ2 block -8.4 | KCNQ2 block conf -16% | KCNQ1 spec inactive | CHO Tl ctr inactive | KCNQ2 inh confirm inactive
Cc1ccc(N=C2CCCN2Cc2ccccc2)c(C#N)c1	KCNQ2 block -9 | KCNQ2 block conf -47% | KCNQ1 spec -43% | CHO Tl ctr -34% | KCNQ2 inh confirm active
C=CCn1c(SCC(N)=O)nc2sc3c(c2c1=O)CCC3	KCNQ2 block -9.3 | KCNQ2 block conf inactive | KCNQ1 spec inactive | CHO Tl ctr inactive
CC(C)=CCOc1ccc2c(C)c(CC(=O)N3C[C@H]4C[C@@H](C3)c3cccc(=O)n3C4)c(=O)oc2c1C	none
O=C(COC(=O)C1(c2ccccc2F)CCCC1)NCc1ccc2c(c1)OCO2	KCNQ2 block -7.08
O=C(COc1ccc(F)cc1)N(c1ccccn1)C1CCCCC1	KCNQ2 block -6.8 | KCNQ2 block conf -28% | KCNQ1 spec inactive | CHO Tl ctr inactive | KCNQ2 inh confirm active
c1ccc(Cn2c(CNc3nc4ccccc4n3CCN3CCOCC3)nc3ccccc32)cc1	KCNQ2 block -6
Cc1cccc(NC(=O)CN(CCc2ccccc2)S(C)(=O)=O)c1	none (no result: KCNQ2 enhance)
Cc1ccc(-n2cc(C(=O)c3cc(Cl)ccc3O)cc(C#N)c2=O)cc1	none (no result: KCNQ2 enhance)
CC1CCc2sc(C(=O)NNC(=S)NCC3CCCO3)cc2C1 (centres undefined)	none
O=C(NC(=S)N1CCc2ccccc21)C1CCC1	none
CCOC(=O)C1(CCOc2ccccc2)CCN(Cc2ccc(O)cc2)CC1	none
COc1ccc(-c2cc(C(=O)Nc3ccccc3N3CCOCC3)c3ccccc3n2)cc1OC	KCNQ2 block -8.2 | KCNQ2 block conf -38% | KCNQ1 spec -35% | CHO Tl ctr -28% | KCNQ2 inh confirm active
Cc1ccc(C)n1-c1sc2c(c1C#N)CCC(C)C2 (centres undefined)	KCNQ2 block -7.8
CCn1cnc2cc(NCc3nc4ccccc4n3Cc3ccccc3)ccc21	KCNQ2 block -8.54 | KCNQ2 block conf -34.0% | KCNQ1 spec inactive | CHO Tl ctr inactive | KCNQ2 inh confirm active
Cc1ccc(F)cc1NC(=O)c1c(-c2ccccc2)noc1C	KCNQ2 block -8.14 | KCNQ2 block conf inactive | KCNQ1 spec inactive | CHO Tl ctr inactive
Cc1cccc(NC(=O)CSc2cc(C)c(C#N)c3nc4ccccc4n23)c1	none
O=C(CSc1nc(C(F)(F)F)cc(=O)[nH]1)NCc1ccc2c(c1)OCO2	none (no result: KCNQ2 enhance)
CC(=O)c1ccc2c(c1)C1C=CCC1C(c1cc3c(cc1Br)OCO3)N2 (centres undefined)	KCNQ2 block -7.4
CC(=O)Nc1ccc(N2C(C(C)=O)=NN(c3ccccc3)C2c2cccs2)cc1 (centres undefined)	none
CN1CCN(S(=O)(=O)c2cccc(C(=O)Nc3ccccc3N3CCOCC3)c2)CC1	none
Cc1ccc(N=C2CCCCCN2C)c(C#N)c1	none (no result: KCNQ2 enhance)
Cc1ccc(S(=O)(=O)NNC(=O)C2CC=CCC2C(=O)O)cc1 (centres undefined)	none
COc1ccc(N2CCN(C(=O)c3cc4c(s3)-c3ccccc3S(=O)(=O)C4)CC2)cc1	none
c1ccc(-c2noc(-c3ccccc3-c3ccccc3)n2)cc1	KCNQ2 block -8.6 | KCNQ2 block conf -24% | KCNQ1 spec inactive | CHO Tl ctr inactive | KCNQ2 inh confirm inactive
O=c1c(Cl)c(NCC2CCCO2)cnn1C12CC3CC(CC(C3)C1)C2 (centres undefined)	none
CCOC(=O)c1c(-c2cccs2)csc1NC(=O)CN(CC)CC	KCNQ2 block -9.9 | KCNQ2 block conf inactive | KCNQ1 spec inactive | CHO Tl ctr inactive
CCN(c1ccccc1)S(=O)(=O)c1cc(C(=O)Nc2ccccc2Cl)ccc1F	KCNQ2 block -6.01
CCCN1CCN(S(=O)(=O)c2c(C)[nH]c(C)c2C(=O)N2CCCCC2)CC1	none
COc1cc(-c2cc(C(=O)N(C)Cc3ccccc3)c3ccccc3n2)cc(OC)c1OC	KCNQ2 block -7.2 | KCNQ2 block conf -28% | KCNQ1 spec inactive | CHO Tl ctr inactive | KCNQ2 inh confirm active
CCOCCCN(C(=O)Cn1nnc(-c2ccc(C)o2)n1)C(C(=O)NCC1CCCO1)c1ccc(F)cc1 (centres undefined)	none (no result: KCNQ2 enhance)
